This note sets out measurements from PubChem BioAssay.

The nature of this assay: basal RPMI8226 mitochondrial membrane potential changes, profiling panel, cell-based, JC-1 fluorescence, 24 h, 100 nL compound (AID 1169). Note: test concentration not given here. The following applies: RPMI8226 myeloma, JC-1 mitochondrial potential fluorescence, higher = more signal.
Compound `Cc1ccc(S(=O)(=O)N2[C@@H](c3ccccc3)C(C(=O)O)=C[C@H]2C(C)(C)C)cc1` showed a z-score of -0.369.

In the case of `C=C1C(=O)C=C2CN(C(=O)c3ccccc3)[C@@](Cc3ccc(F)cc3)(C(=O)OC)[C@@H]12`, the z-score is -0.764.

The compound `COC(=O)[C@@]1(Cc2ccc(F)cc2)[C@H]2c3cc(C(=O)N4CCCC4)n(CCc4c[nH]c5cc(F)ccc45)c3C[C@H]2CN1C(=O)c1ccccc1` returned a z-score of -0.449.

In turn, `CCCCN1CC=CC23O[C@@H]4C=CCCOC(=O)C4[C@H]2C(=O)N(CCO)[C@@H]3C1=O` (stereo not given in full) gave a z-score of 0.0612.

Compound `Cc1ccc(S[C@]2(C(=O)NC3CC3)CC(=O)N(C3Cc4ccccc4C3)[C@@H]2c2ccc(CO)cc2I)cc1` showed a z-score of -0.502.

Consider `C=CCOC(=O)[C@H]1[C@@H]2C(=O)O[C@@H](c3ccccc3)[C@@H](c3ccccc3)N2[C@@H](c2ccc(OCCOC(=O)[C@H]3C[C@H]4C(=O)NCC(=O)N4[C@H]3c3cccc(OCCO)c3)cc2)[C@]12C(=O)Nc1ccc(I)cc12`, for which the z-score is -0.554.

For the compound `CC1(C)OB(/C=C\CC(OC(=O)c2ccncc2)c2ccccc2)OC1(C)C` (stereo not given), the z-score was -0.194.

As to `CC[C@@H](O[Si](C#C[Si](C(C)C)(C(C)C)C(C)C)(C(C)C)C(C)C)c1cn([C@H](CO)Cc2ccccc2)nn1`, the z-score is -0.0761.

`C=C[C@H](OC)[C@@H](O)c1ccc(OC)c(O)c1`: the z-score was 0.5.

As to `CC(C)(C)OC(=O)CC[C@@]1(C(N)=O)N=C(c2ccc(OCCCO)cc2)O[C@@H]1c1ccccc1CN=[N+]=[N-]`, the z-score worked out at 0.698.

For `COCCOC(=O)N1C(=O)[C@@]2(c3cc(C#CCNC(N)=O)ccc31)[C@H](c1ccc(O)cc1)N1[C@H](c3ccccc3)[C@H](c3ccccc3)OC(=O)[C@H]1[C@@H]2C(=O)N1CCc2cc(OC)c(OC)cc2C1`, the z-score was determined as 0.0593.

Compound `COc1cc2c(cc1O)C(C)N(Cc1sc3ccccc3c1Cl)CC2` (stereo not given) displayed a z-score of 0.838.

In turn, `COCCOC(=O)N1C(=O)[C@@]2(c3cc(C#CCC(C(=O)OC)C(=O)OC)ccc31)[C@H](C(N)=O)[C@H]1C(=O)O[C@H](c3ccccc3)[C@H](c3ccccc3)N1[C@@H]2c1ccccc1OCCO` showed a z-score of -0.79.

`C[C@H]1C2[C@H](Cc3ccccc3)NC(=O)[C@]23C(=O)N[C@@H](Cc2ccccc2)C(=O)N2CCC[C@H]2C(=O)NC/C=C/CC/C=C/C3[C@@H]2O[C@]12C` (stereo not given in full) came in with a z-score of 0.0536.

For the compound `C[C@@]1([C@@H](NS(=O)(=O)c2cccc3cccnc23)c2ccc(-c3ccccc3)cc2)C[C@H]1C1CCCCC1`, the z-score turned out to be 0.698.

`COc1ccc(CCNC(=O)[C@@H]2c3ccccc3C(=O)N(Cc3cc(F)cc(C(F)(F)F)c3)[C@H]2c2ccc(CO)cc2)cc1` yielded a z-score of -0.455.

Turning to `C=CC[C@H](O)c1ccc(O)c(F)c1`, the z-score is -0.153.

In turn, `CC(C)N1CC=CC23O[C@@H]4/C=C\CCCOC(=O)C4[C@H]2C(=O)N(C(C)CO)[C@@H]3C1=O` (stereo not given in full) gave a z-score of 0.0317.

As for `C=CCOC(=O)[C@@H]1[C@H]2C(=O)O[C@H](c3ccccc3)[C@H](c3ccccc3)N2[C@H](c2ccc(OCCOC(=O)[C@H]3C[C@H]4C(=O)N[C@@H](CCCCN(C)C)C(=O)N4[C@H]3c3cccc(OCCO)c3)cc2)[C@@]12C(=O)Nc1ccccc12`, the z-score is -0.928.

`COCCOC(=O)N1C(=O)[C@@]2(c3cc(C#CC4=CCCCC4)ccc31)[C@H](C(=O)N1CCCCCCC1)[C@H]1C(=O)O[C@H](c3ccccc3)[C@H](c3ccccc3)N1[C@@H]2c1ccccc1OCCO` yielded a z-score of -0.966.

In the case of `CCCCCN1CC=CC23O[C@@H]4/C=C\CCCOC(=O)C4[C@H]2C(=O)N(CCO)[C@@H]3C1=O` (stereo not given in full), the z-score came to 0.699.

Turning to `CC(C)N1C(=O)[C@@]2(Cc3ccccc31)c1ccccc1C(=O)N(Cc1ccccc1)[C@H]2c1ccc(CO)cc1`, the z-score was 0.122.

`C=C(CC1([C@@H](NP(=O)(c2ccccc2)c2ccccc2)[C@H]2C[C@@H]2CCCC)CC1)c1cccc(OC)c1` came in with a z-score of -0.799.

`CC[C@@H](O[Si](C#C[Si](C(C)C)(C(C)C)C(C)C)(C(C)C)C(C)C)c1cn(Cc2cccc(Cl)c2)nn1` displayed a z-score of 0.0677.

In turn, `COCCCNC(=O)[C@]1(Cc2ccccc2CN=[N+]=[N-])N=C(c2ccc(OCCCO)cc2)O[C@@H]1c1ccccc1N=[N+]=[N-]` came in with a z-score of -1.12.

Regarding `COc1ccc([Si](C)(C)[C@H]2[C@H](CC(=O)N(CCO)Cc3ccccc3)O[C@@]3(C(=O)N(Cc4cccc(N5CCCCC5=O)c4)c4ccccc43)[C@@H]2C)cc1`, the z-score was -0.981.

`C=C(/C=C\CNS(=O)(=O)c1ccc(C)cc1)[C@H](O)[C@H]1CCCN1S(=O)(=O)c1ccccc1[N+](=O)[O-]` came in with a z-score of -0.938.

`[N-]=[N+]=NCc1ccccc1[C@H]1OC(c2ccc(OCCCO)cc2)=N[C@@]1(Cc1ccccc1N=[N+]=[N-])C(N)=O`: the z-score was -1.06.

In turn, `C=CCN1C(=O)[C@@]2(O[C@@H](CCO)[C@H]([Si](C)(C)c3ccc(OC)cc3)[C@H]2C)c2cc(N3CCCCC3=O)ccc21` displayed a z-score of -1.01.

Consider `Cc1ccc(S[C@]2(C(=O)NCc3ccccc3)CC(=O)N(Cc3ccccc3C(F)(F)F)[C@@H]2c2ccc(CO)cc2I)cc1`, for which the z-score is -0.491.

Compound `C=C[C@H](C)[C@@H](OC(=O)Nc1ccc(SC)cc1)c1ccc(OCCO)cc1` registered a z-score of -0.639.

In the case of `CN(C)C(=O)[C@]1(CCS(=O)(=O)c2ccccc2)N=C(c2ccc(OCCCO)cc2)O[C@@H]1c1ccccc1CN=[N+]=[N-]`, the z-score was 0.0522.

In the case of `COC(=O)[C@]1(Cc2ccccc2N=[N+]=[N-])N=C(c2ccc(OCCCO)cc2)O[C@@H]1c1ccccc1CN=[N+]=[N-]`, the z-score is -1.16.

In the case of `COc1cccc(C)c1NC(=O)O[C@H]1[C@H](OC(=O)Nc2ccccc2)[C@@H](OC(=O)Nc2ccccc2)[C@@H](OC)O[C@@H]1CO`, the z-score is -1.05.

Compound `COCCCNC(=O)[C@@]1(c2ccc([N+](=O)[O-])cc2)CC(=O)N(C2CCCCC2)[C@@H]1c1ccc(CO)cc1I` gave a z-score of 0.496.
